Data taken from PubChem BioAssay (NCATS).
Results filed as inconclusive are left out. Activity calls are given as the source filed them. The call rests on the fitted dose curve; in most records, active means well fitted inhibition curve with a large enough effect; inconclusive means small, poorly fitted or top-dose-only effect; inactive means flat fitted curve, though single readings scatter.

Assay: qHTS for identification of novel therapeutic agents for treatment of microphthalmiaassociated transcription factor (MiT) renal cell carcinoma (RCC) (AID 1963991)
Conditions: TFE3-RCC viability, CellTiter-Glo, 48 h; measured here: UOK145 Z-AUC; stronger effect = lower value
Procedure, shortened: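 Viability of three TFE3-fusion renal carcinoma lines measured by CellTiter-Glo after 48 h treatment with each of 1912 compounds at 11 concentrations. Responses scaled between DMSO (100%) and empty wells (0%) before curve fitting.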
`C[C@@H]1CCO[C@H]2Cn3cc(C(=O)NCc4ccc(F)cc4F)c(=O)c(O)c3C(=O)N12` showed a z-score of 1.66.
For `CN[C@H]1[C@@H](O[C@@H]2[C@H](O[C@@H]3[C@@H](O)[C@@H](O)[C@@H](N=C(N)N)[C@@H](O)[C@@H]3N=C(N)N)O[C@H](C)[C@@]2(O)C=O)O[C@@H](CO)[C@@H](O)[C@H]1O`, the z-score was 2.73.
`O=C(O)C1=NC(C(=O)O)CC(C=CN2c3cc(O)c(OC4OC(CO)C(O)C(O)C4O)cc3CC2C(=O)O)=C1` (centres undefined) gave a z-score of 0.57.
For `COc1cc(C=CC(=O)O)ccc1O`, the z-score was 0.103.
In the case of `CNC1[C@H](O)C(O[C@@H]2C(O)C(O[C@H]3O[C@H]([C@@H](C)NC)CC[C@H]3N)[C@@H](N)C[C@H]2N)OC[C@]1(C)O` (some centres undefined), the z-score is reported as 0.886.
Compound `CO[C@H]1C=CO[C@@]2(C)Oc3c(C)c(O)c4c(O)c(c(C=NN5CCN(C)CC5)c(O)c4c3C2=O)NC(=O)C(C)=CC=C[C@H](C)[C@H](O)[C@@H](C)[C@@H](O)[C@@H](C)[C@H](OC(C)=O)[C@H]1C` has a z-score of 1.3.
For `CCC=CC[C@H]1C(=O)CC[C@@H]1CC(=O)OC`, the z-score was 0.356.
Compound `CCCCCOC(=O)Nc1nc(=O)n([C@@H]2O[C@H](C)[C@@H](O)C2O)cc1F` (some centres undefined) has a z-score of 0.317.
For `CO[C@H]1O[C@@H]2O[C@@]3(C)CC[C@@H]4[C@@H](C)CC[C@@H]([C@H]1C)[C@@]24OO3`, the z-score was 0.763.
`CC(=O)OCC(=O)[C@@]12OC(C)(C)O[C@H]1C[C@H]1[C@@H]3C[C@H](F)C4=CC(=O)C=C[C@]4(C)[C@@]3(F)[C@@H](O)C[C@@]12C` gave a z-score of 0.0965.
With `O=C(c1ccc(C(=O)N2CCC(N3CCCC3)CC2)c(Nc2ccccc2)c1)N1CCC(N2CCCC2)CC1` the z-score was 0.591.
For `CCNC(=O)CCCC=CC[C@@H]1[C@H](C=CC(O)CCc2ccccc2)[C@@H](O)C[C@@H]1O` (some centres undefined), the z-score was 1.41.
`CCN1C[C@H](C)n2c(c(O)c3c(=O)n(Cc4ccc(F)c(Cl)c4)nc(C(=O)NC)c32)C1=O` gave a z-score of 2.87.
`N=C1SC(=Cc2ccc(-c3ccc4c(c3)C(=O)NC4=O)o2)C(=O)N1c1ccc(Br)cc1` showed a z-score of 0.868.
Work on `CC(C)=CCCC(C)=CCCC(C)=CCCC(C)=CCCC(C)=CCCC(C)=CCCC(C)=CCCC(C)=CCCC(C)=CCO` yielded a z-score of 1.27.
For `COc1cc(CNC(=O)CCCCC=CC(C)C)ccc1O`, the z-score was 0.0429.
`C[C@H](c1ccc(F)cc1CCCC(=O)O)N(c1cc(F)ccc1F)S(=O)(=O)c1ccc(Cl)cc1` gave a z-score of -0.497.
`CO[C@H]1/C=C\O[C@@]2(C)Oc3c(C)c(O)c4c(O)c(c5c(nc6cc(C)ccn65)c4c3C2=O)NC(=O)C(C)=CC=C[C@H](C)[C@H](O)[C@@H](C)[C@@H](O)[C@@H](C)[C@H](OC(C)=O)[C@H]1C` gave a z-score of 0.817.
`CC[C@]1(O)C[C@H]2CN(CCC3=c4ccccc4=N[C]3[C@@](C(=O)OC)(c3cc4c(cc3OC)N(C)[C@H]3[C@@](O)(C(N)=O)[C@H](O)[C@]5(CC)C=CCN6CC[C@]43[C@@H]65)C2)C1` gave a z-score of -0.904.
Compound `O=c1[nH]c(=O)n([C@H]2C[C@@H](O)[C@@H](CO)O2)cc1I` has a z-score of 0.313.
In the case of `CCCCC[C@H](O)C=C[C@H]1[C@H](O)CC(=O)[C@H]1CCCCCCC(=O)O`, the z-score is reported as 1.28.
In the case of `C=CC[N+]1([C@H]2C[C@H]3[C@@H]4CC[C@H]5C[C@H](O)[C@@H](N6CCOCC6)C[C@]5(C)[C@@H]4CC[C@]3(C)[C@H]2OC(C)=O)CCCC1`, the z-score is reported as 0.368.
Compound `C[C@]12C=CC(=O)C=C1CC[C@@H]1[C@@H]2[C@@H](O)C[C@@]2(C)[C@@H]1CC[C@]2(O)C(=O)CO` has a z-score of -1.47.
For `COc1ccc2c(c1)CC[C@H]1[C@@H]2CC[C@]2(C)[C@@H](NCCCCCCN3C(=O)C=CC3=O)CC[C@H]12`, the z-score was 0.661.
In the case of `CCOC(=O)[C@H]1O[C@H]1C(=O)N[C@@H](CC(C)C)C(=O)NCCC(C)C`, the z-score is reported as 0.572.
`CC=C1C2C=C(C)CC1(N)c1ccc(=O)[nH]c1C2` (centres undefined) gave a z-score of 1.2.

Assay: qHTS profiling for inhibitors of Plasmodium falciparum proliferation (AID 504749);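 further: 0% = DMSO vehicle and full inhibition = artemisinin control; nearly all actives have a fitted effect of over 60% in size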
Conditions: P. falciparum in erythrocytes, SYBR Green DNA, 72 h; at 28.7 µM (top of the series); parasite line A
Procedure, shortened: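 Fluorescence of SYBR Green-bound parasite DNA, read at 485/535 nm, served as the growth measure. Infected erythrocytes were cultured with compound 72 h; artemisinin (0.29 uM) and DMSO wells defined the normalization range.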
For `CN1CC(=O)N2C(Cc3c([nH]c4ccccc34)[C@H]2c2ccc3c(c2)OCO3)C1=O` (some centres undefined), the activity, negative = inhibition was 3.25% (inactive).
With `O=C1C(CCC(O)c2ccc(F)cc2)C(c2ccc(O)cc2)N1c1ccc(F)cc1` (centres undefined) the activity, negative = inhibition was 3.97% (inactive).
In the case of `COc1ccnc(CS(=O)c2nc3ccc(OC(F)F)cc3[nH]2)c1OC` (centres undefined), the activity, negative = inhibition is reported as -7.9% (inactive).
For `CC(C)CN(C[C@@H](O)[C@H](Cc1ccccc1)NC(=O)O[C@H]1CO[C@H]2OCC[C@H]21)S(=O)(=O)c1ccc(N)cc1`, the activity, negative = inhibition was 1% (inactive).

Same assay, conditions: P. falciparum in erythrocytes, SYBR Green DNA, 72 h; at 28.7 µM (top of the series); parasite line B
With `CN1CC(=O)N2C(Cc3c([nH]c4ccccc34)[C@H]2c2ccc3c(c2)OCO3)C1=O` (some centres undefined) the activity, negative = inhibition was 5.31% (inactive).
With `O=C1C(CCC(O)c2ccc(F)cc2)C(c2ccc(O)cc2)N1c1ccc(F)cc1` (centres undefined) the activity, negative = inhibition was 8.1% (inactive).
In the case of `COc1ccnc(CS(=O)c2nc3ccc(OC(F)F)cc3[nH]2)c1OC` (centres undefined), the activity, negative = inhibition is reported as -10.6% (inactive).
In the case of `CC(C)CN(C[C@@H](O)[C@H](Cc1ccccc1)NC(=O)O[C@H]1CO[C@H]2OCC[C@H]21)S(=O)(=O)c1ccc(N)cc1`, the activity, negative = inhibition is reported as -15.6% (inactive).
